# In the supplement of paper PMC6555819:
# Experiments:
# Experiment in all cases: PBM binding z-score (relative to random genomic background probes); higher = stronger binding; sequences stand for … in GC…GCGATTGACAGCGTAGAATGAAGG
# [1] = tested on: FXR:RXRa (NR concentration 270 nM, RXRa partner concentration 90 nM)
# Summary of the method: (§1)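 Regression normalization was applied to scanned fluorescence from custom Agilent 4×180K protein-binding microarrays. Before scanning, arrays were incubated 1 h with ligand-free nuclear receptor dimers, and binding was detected with antibodies against each partner (one per run). Binding z-scores use the random background probes as reference.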
# [2] = tested on: LXRa:RXRa (NR concentration 270 nM, RXRa partner concentration 90 nM)
# Summary of the method: as §1
# [3] = tested on: LXRa homodimer (NR concentration 270 nM)
# Summary of the method: as §1
# [4] = tested on: LXRb:RXRa (NR concentration 270 nM, RXRa partner concentration 90 nM)
# Summary of the method: as §1
# [5] = tested on: LXRb homodimer (NR concentration 270 nM)
# Summary of the method: as §1
# [6] = tested on: PPARa:RXRa (NR concentration 270 nM, RXRa partner concentration 90 nM)
# Summary of the method: as §1
# [7] = tested on: PPARg:RXRa (NR concentration 180 nM, RXRa partner concentration 90 nM)
# Summary of the method: as §1
# [8] = tested on: PPARg:RXRa 270nM:90nM, anti-RXR (NR concentration 270 nM, RXRa partner concentration 90 nM)
# Summary of the method: as §1
# [9] = tested on: PPARg:RXRa 30nM:10nM, anti-RXR (NR concentration 30 nM, RXRa partner concentration 10 nM)
# Summary of the method: as §1
# [10] = tested on: PPARg:RXRa 90nM:30nM, anti-RXR (NR concentration 90 nM, RXRa partner concentration 30 nM)
# Summary of the method: as §1
# [11] = tested on: PPARg:RXRa DBDmut IVT, anti-RXR (DBD mutation: RXRa K156A/R161A, NR concentration 270 nM, RXRa partner concentration 90 nM)
# Summary of the method: as §1
# [12] = tested on: PPARg:RXRa IVT, anti-PPARg (NR concentration 270 nM, RXRa partner concentration 90 nM)
# Summary of the method: as §1
# [13] = tested on: PPARg DBDmut:RXRa IVT, anti-PPARg (DBD mutation: PPARg1 K132A/R137A, NR concentration 270 nM, RXRa partner concentration 90 nM)
# Summary of the method: as §1
# [14] = tested on: PPARg DBDmut IVT, anti-PPARg (DBD mutation: PPARg1 K132A/R137A, NR concentration 270 nM)
# Summary of the method: as §1
# [15] = tested on: PPARg homodimer (NR concentration 180 nM)
# Summary of the method: as §1
# [16] = tested on: PXR:RXRa (NR concentration 270 nM, RXRa partner concentration 90 nM)
# Summary of the method: as §1
# [17] = tested on: PXR homodimer (NR concentration 270 nM)
# Summary of the method: as §1
# [18] = tested on: RARa:RXR (NR concentration 270 nM, RXRa partner concentration 90 nM)
# Summary of the method: as §1
# [19] = tested on: RARa homodimer (NR concentration 270 nM)
# Summary of the method: as §1
# [20] = tested on: RARb:RXRa (NR concentration 270 nM, RXRa partner concentration 90 nM)
# Summary of the method: as §1
Sequence,PBM binding z-score [1],PBM binding z-score [2],PBM binding z-score [3],PBM binding z-score [4],PBM binding z-score [5],PBM binding z-score [6],PBM binding z-score [7],PBM binding z-score [8],PBM binding z-score [9],PBM binding z-score [10],PBM binding z-score [11],PBM binding z-score [12],PBM binding z-score [13],PBM binding z-score [14],PBM binding z-score [15],PBM binding z-score [16],PBM binding z-score [17],PBM binding z-score [18],PBM binding z-score [19],PBM binding z-score [20]
CCTAGTTAGTCAGGAGGTCACACACCGGATATGA,3.41,3.69,2.46,3.68,1.17,4.29,2.42,3.19,1.24,2.16,1.08,2.35,1.22,0.693,3.69,4.33,1.96,4.59,2.45,3.69
ATATGTGGGTTAAGGGTCATTCAGGTTGGTTCGC,5.26,4.74,3.07,4.91,2.59,6.53,11.6,9.82,10.4,11.3,7.01,7.51,2.4,2.39,3.88,5.53,3.93,6.07,3.29,3.59
ATCTCTAGGTAACAAGTTCAGTAAAAGAGAGGAC,0.872,1.08,1.01,0.953,1.1,1.81,1.76,2.11,0.675,1.82,3.06,3.22,1.24,1.1,1.34,1.67,1.66,1.57,1.54,1.78
CTGACTGGGGCAGAAAGGTTACCATACCATCCGG,0.933,1.01,0.207,1.5,-0.293,2.65,2.32,3,1.18,2.35,2.87,3.6,0.376,0.141,1.76,1.12,0.49,1.75,0.326,2.13
GGTACAGGGTCAAGGCCAGAGTACGCGTATTGAT,6.7,3.85,0.0121,3.89,-0.206,5.92,5.62,5.68,2.38,4.07,1.42,3.96,0.368,0.441,2.35,3.98,0.674,4.77,0.889,4.63
TCTCGGAGGACACGAAGATCAGAGCTTTCCAGAG,0.203,-0.201,-0.688,-0.685,-1.08,0.0727,0.181,0.96,2.25,1.67,1.06,-0.251,-1.11,-0.408,-0.646,-0.151,-0.592,0.08,-0.514,1.21
GCTACCAGGCCATTTGGGTCACTCAATGACGGGC,0.22,0.0663,-0.549,0.301,-0.419,1.57,0.923,0.744,-0.356,0.658,2.04,2.77,0.125,-0.407,-0.0143,0.976,0.553,0.919,-0.79,1.59
ATCTCTAGGTAACCAAGTCCAGTGAATGCCGAAC,0.284,0.199,-0.00888,0.0348,0.546,0.54,0.444,0.891,0.172,0.381,3.27,2.54,0.49,1.58,0.614,0.0528,0.209,0.268,0.592,0.379
AATACACGGTCACTAGGCCAGAGTAGGTACGAAT,0.614,1.45,1.32,0.203,0.449,0.827,2.67,1.74,0.885,1.15,2.08,3.87,1.22,1.13,0.988,0.0441,-0.0687,0.462,0.429,2.77
TATACAGGGTCAAAGGCAAGAGTACGAATGTCGA,6.51,6.12,2.15,4.62,2.67,5.97,7.76,6.96,4.69,6.75,2.4,4.77,3.32,1.87,2.27,3.86,1.15,5.3,1.42,4.43
ATCGAAAGGTCGTGAGGTGAGCATACAGAAAGGC,4.88,3.62,-0.0763,2.89,0.368,4.84,3.58,4.56,1.29,2.96,0.297,2.79,1.33,0.333,0.137,2.77,0.261,3.85,0.316,3.89
CAGCCTAGGTCAGGGCCAGTATGGGAGGAACGTT,1.41,0.705,-0.724,0.176,-1.05,2.06,0.648,0.825,-0.673,0.0186,0.702,1.59,-1.71,-1.33,0.437,0.196,-0.864,0.839,-0.701,3.43
ACTCAAAGTTCACTAGGTAACGTAAGATTCAGCT,5.32,5.16,3.54,3.55,1.83,4.73,5.15,5.21,2.16,4.22,3.09,4.19,1.81,1.14,3.86,4.2,3.09,3.17,3.01,4.95
CCTAGCAGGCCAGGGTAACTCAAGCATTTCGCTT,-0.463,-0.678,-0.559,-0.682,-1.09,0.0169,-0.112,-0.182,-1.01,-0.605,0.216,-0.0636,-1.68,-1.83,-0.387,-0.679,-0.762,-0.455,-0.937,-0.102
